Source: PubChem
Dicer processing: inhibitors of human Dicer processing of pre-microRNA; z-score at 25 µM; Q9UPY3; cat-ELCCA pre-miR-21 Dicer processing, chemiluminescence; active compounds read high; hit rate 6% among 47,000; in the data active means z-score above about 3, passing the limit was not always enough;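 further: plate controls were vehicle for no effect and no enzyme for full effect; higher signal means more uncleaved substrate so more Dicer inhibition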
Starred values were filed as active, the others as inactive; ! = not active in a repeat. The full list was thinned out, with hits kept by preference.

How did O=C(O)CCCNCc1cccc2ccccc12 do in these assays?
Dicer processing: 0.46

Results for CC1CC(=O)c2c(F)c(F)cc3c(=O)c(C(=O)O)cn1c23 (configuration not stated) ?
Dicer processing: -0.56

What do the screens show for `COc1cccc2c1OC(C(C)C)N1N=C(c3ccccc3O)CC21` (configuration not stated)?
Dicer processing: 0.12

How did N=C(N)c1cc(Cl)cc(Cl)c1 do in these assays?
Dicer processing: -0.57

What do the screens show for `Cc1ccccc1OC1C(=O)N(C2CCCC2)C1c1ccc2c(c1)OCO2` (configuration not stated)?
Dicer processing: 0.23

What do the screens show for `Cc1ccc(S(=O)(=O)NC(=O)Nc2ccc(C#N)cc2)cc1`?
Dicer processing: 0.53

How did NC(=O)c1cc[n+](CC2=C(C(=O)O)N3C(=O)[C@@H](NC(=O)[C@@H](c4ccccc4)S(=O)(=O)[O-])[C@H]3SC2)cc1 do in these assays?
Dicer processing: 3.7*!

How did Cn1c(=O)c2c(nc(NCCCO)n2Cc2ccc(Cl)cc2)n(C)c1=O do in these assays?
Dicer processing: 3.6*

What do the screens show for `COCCNS(=O)(=O)c1ccc(C(=O)OC)n1C`?
Dicer processing: 0.34

Results for Nc1nc2c(c(=O)[nH]1)C(c1ccc(Br)cc1)CC(=O)N2 (configuration not stated) ?
Dicer processing: -0.69

Results for O=c1[nH]c(CN2CCOCC2)nc2ccccc12 ?
Dicer processing: 6.9*

What do the screens show for `COc1cc(C2C(C(=O)OCc3ccccc3)=C(C)NC3=C2C(=O)CC(C)(C)C3)ccc1OC(C)=O` (configuration not stated)?
Dicer processing: 2.1

What do the screens show for `Cc1ccc(-c2nnc3c4ccccc4c(C)nn23)cc1S(=O)(=O)N1CCCC1`?
Dicer processing: 3.2*

What do the screens show for `O=C1CSCC(=O)N1c1ccc(Cl)cn1`?
Dicer processing: -3.1

How did O=C1c2cccc3c(N4CCOCC4)ccc(c23)C(=O)N1c1ccccc1 do in these assays?
Dicer processing: 0.14

Results for Cc1cccc(Cn2c(=O)oc3ccc(C)cc32)c1 ?
Dicer processing: -0.24

How did Cc1cc(C)c2oc(-c3cc(N)ccc3Cl)nc2c1 do in these assays?
Dicer processing: 2.3

How did CCOc1ccc(C2c3c(oc4ccc(F)cc4c3=O)C(=O)N2CC2CCCO2)cc1OC (configuration not stated) do in these assays?
Dicer processing: -0.81

What do the screens show for `Fc1ccccc1CN1CCN(Cc2c[nH]c3ccccc23)CC1`?
Dicer processing: 3.7*

What do the screens show for `N/C(=N\NC(=S)Nc1ccccc1C(F)(F)F)c1ccccn1`?
Dicer processing: 4.3*

How did FC(F)(F)c1cccc(NC(=S)NCCNc2nccc(C(F)(F)F)n2)c1 do in these assays?
Dicer processing: -1.3

How did Cc1ccc(C(=O)C(C)S(=O)(=O)c2ccc(Cl)cc2)cc1Cl (configuration not stated) do in these assays?
Dicer processing: 0.58

What do the screens show for `Cc1oc(-c2ccc(Cl)cc2)cc1C(=O)Nc1cc(-c2cccs2)nn1-c1ccc(F)cc1`?
Dicer processing: -1.1

How did CC(=O)Nc1nc(C)c(-c2csc(Nc3ccc(O)cc3)n2)s1 do in these assays?
Dicer processing: -2.7

How did CC(O)CN1CN=C(SCc2ccc(Cl)cc2)NC1 (configuration not stated) do in these assays?
Dicer processing: -0.27

What do the screens show for `COCCOC(=O)c1c(C)oc2ccc(OCC(=O)c3ccc(Br)cc3)cc12`?
Dicer processing: -0.46

What do the screens show for `CSc1nc2ccc(NS(=O)(=O)c3ccccc3C(F)(F)F)cc2s1`?
Dicer processing: -1.2

How did Cc1ccc(S(=O)(=O)N2CN3CN(C2)CN(S(=O)(=O)c2ccc(C)cc2)C3)cc1 do in these assays?
Dicer processing: -1.4

Results for CSc1nnc(SCc2nc(-c3ccc(Cl)cc3)cs2)s1 ?
Dicer processing: -0.98

How did CCOC(=O)CCCCCN1C(=O)S/C(=C/c2ccccc2)C1=S do in these assays?
Dicer processing: -1.9

What do the screens show for `c1ccc2c(c1)nc(NCc1ccncc1)n2CCN1CCCCC1`?
Dicer processing: 2.6

What do the screens show for `COc1ccc(Nc2nc(-c3ccccn3)cs2)cc1`?
Dicer processing: 6.4*

What do the screens show for `COc1ccc(S(=O)(=O)N2CCSC2c2cc(OC)ccc2OC)cc1` (configuration not stated)?
Dicer processing: 3.7*

How did CCCCOC(=O)n1c(=O)oc2ccccc21 do in these assays?
Dicer processing: 6.6*

What do the screens show for `Cc1ccc(Nc2cc(-c3ccccc3)nc3ncnn23)cc1`?
Dicer processing: 3.2*

How did COc1ccc(-c2oc3ncn4nc(-c5cccnc5)nc4c3c2-c2ccc(OC)cc2)cc1 do in these assays?
Dicer processing: 1.8

What do the screens show for `CCOC(=O)N1c2ccccc2C(C)(c2ccccc2)CC1(C)C` (configuration not stated)?
Dicer processing: 1.4

Results for COC(=O)Nc1cc(C)n(-c2ccccc2)n1 ?
Dicer processing: 0.02

How did CC(C)N(Cc1ccccc1)S(=O)(=O)c1ccc(S(=O)(=O)c2ccccc2)s1 do in these assays?
Dicer processing: -1.4

Results for Nc1nc(SCc2ccc(Cl)cc2)n[nH]1 ?
Dicer processing: 0.27

How did Cc1cc(Cl)ccc1NNC(N)=S do in these assays?
Dicer processing: 1.4

What do the screens show for `COc1cc(S(=O)(=O)N2CCC(C)CC2)ccc1Cl`?
Dicer processing: -0.36

Results for CCCCOc1nc2c(c(=O)n(C)c(=O)n2C)n1Cc1ccc(Br)cc1 ?
Dicer processing: -0.03

How did COC(=O)c1cc(S(=O)(=O)N2CCN(C(c3ccccc3)c3ccccc3)CC2)oc1C do in these assays?
Dicer processing: -0.26

What do the screens show for `CS(=O)(=O)n1nc(-c2ccco2)nc1SCc1ccccc1`?
Dicer processing: 2.2

Results for O=C1C2ON(c3ccccc3)C(c3ccncc3)C2C(=O)N1c1cccc(Cl)c1 (configuration not stated) ?
Dicer processing: 0.39

What do the screens show for `Cc1oc2ccc(OC(=O)N3CCOCC3)cc2c1C(=O)OC(C)C`?
Dicer processing: -0.19

What do the screens show for `O=C(CSc1nc2ccccc2[nH]1)NCCN1CCCC1`?
Dicer processing: -2.7

What do the screens show for `O=C(CC1SC(=NC2CC3C=CC2C3)NC1=O)Nc1cc(Cl)ccc1Cl` (configuration not stated)?
Dicer processing: 0.03

Results for Cc1nc2ccccc2n1-c1ccccc1 ?
Dicer processing: -1.5

How did Nc1ncnc(Nc2ccc(Oc3ccc(Cl)cc3)cc2)n1 do in these assays?
Dicer processing: -0.35

Results for CCSCCOC(=O)C1=C(C)NC2=C(C(=O)CCC2)C1c1ccc(OC)c(Br)c1 (configuration not stated) ?
Dicer processing: 2.2

What do the screens show for `Clc1ccc(-c2csc(Nc3ccccc3)n2)cc1`?
Dicer processing: 0.33

What do the screens show for `Cn1c(=O)c2c(ncn2Cc2ccc(Cl)cc2)n(C)c1=O`?
Dicer processing: -0.04

How did CCOC(=O)CSc1nc2sc3c(c2c(=O)n1-c1ccc(OC)cc1)CCC3 do in these assays?
Dicer processing: 1.1

Results for CCc1ccccc1NC(c1ccccn1)c1ccc2cccnc2c1O (configuration not stated) ?
Dicer processing: 8*

What do the screens show for `CN(C)Cc1c(O)ccc2c(=O)c(-c3ccc(Cl)cc3)c(C(F)(F)F)oc12`?
Dicer processing: -0.77

Results for CC1(C)Cc2nc(N3CCOCC3)c(C#N)cc2CO1 ?
Dicer processing: 4.2*

What do the screens show for `c1ccc(-n2cnc3cc(NCc4ccccn4)ccc32)cc1`?
Dicer processing: 2.6

Results for CCN(CC)CCNc1ncnc2c1sc1nc3c(cc12)COC(C)(C)C3 ?
Dicer processing: 0.98
